Source: PubChem BioAssay
“And” between values parts separate entries of the source, which are not always exact repeats. Identical values can stand only once. A structure can be active in one record and inactive in another. The source made the active and inactive calls. Unless noted, how the calls were made is not given here.

Tests used:
[1] = system: Hepatitis C virus NS3 helicase; assay: HCV NS3 helicase inhibitors, primary screen, biochemical, fluorescence polarization, LOPAC1280 library (AID 687035; in the data active means inhibition above about 37%); settings: Purified HCV NS3 helicase, Cy5-dT15 ssDNA binding fluorescence polarization; stronger effect = higher value; concentration not given here
[2] = Cy5 fluorescence quenching or enhancement artefacts, artefact control for HCV NS3 helicase inhibitor project, biochemical, LOPAC1280 (AID 687037); settings: Cy5-DNA-NS3h complex fluorescence interference counterscreen
[3] = sensitizers of A549 cells to miR-34 induction, primary screen, imaging, A549 dox-inducible miR-34, nuclei and caspase counts (AID 1347080;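 active means compounds whose cell count with miR-34 switched on is under 0.7 times the count with it off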); settings: A549 miR-34 inducible, Hoechst nuclei count, 48 h
[4] = phospholipid biosynthesis inhibitors in animal cells, primary screen, cell-based, LOPAC library, screen 4 (AID 1347384); settings: phospholipid biosynthesis inhibition screen, at 10 µM
[5] = viability rescue of complex I mutant cybrids, primary screen, cell-based, galactose medium, ATP luminescence (AID 1645843;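 active means z-score of at least 1.8 in each of two replicates, scored against plate mean and spread of sample wells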;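 further: positive z means more ATP and so rescue of galactose-driven cybrid death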); settings: complex I mutant cybrid cells, 72 h, stronger effect = higher value
[6] = circadian clock period modulators, cell-based, LOPAC library, luminescence reporter (AID 2774); settings: circadian reporter cells, at 7 µM, actives lie on both sides;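 further: values are relative to mean of DMSO wells on each plate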
[7] = survival rescue of mitochondrial mutant cells in low glucose, primary screen, MELAS cybrids, Rieske KO mouse fibroblasts, CellTiter-Glo (AID 1508586;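 active means mean z-score across replicates of 1.96 or higher in either the MELAS or the Rieske mutant cell line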;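 further: z relative to plate mean and SD of compound and empty wells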)
[8] = hESC survival regulators, cell-based (AID 493140); settings: human embryonic stem cell survival screen; stronger effect = higher value;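 further: cells exposed to compounds for four days before counting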
[9] = liver-stage malaria parasite growth inhibition, primary screen, cell-based, HepG2, luciferase luminescence, HepG2 viability (AID 624349; in the data active means parasite load remaining mostly below about 12%, no sharp cut-off; inactive means mostly above about 10%;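 further: 100% = mean of DMSO negative control wells on the same plate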); settings: P. berghei liver stage in HepG2, luciferase luminescence, concentration not given here; parasite load remaining: stronger effect = lower value; viability: measured here: HepG2 viability without parasites
[10] = stronger effect = lower value, cell number ratio, induced over uninduced
[11] = measured here: relative caspase fold change +Dox/-Dox
[12] = measured here: total cells with miR-34 induction, stronger effect = lower value
[13] = measured here: total cells without miR-34 induction
[14] = MELAS cybrid survival, CellTiter-Glo 48 h, stronger effect = higher value
[15] = Rieske KO mouse fibroblast survival, CellTiter-Glo 72 h

SMILES	inhibition [1]	fluorescence ratio (interference) [2]	fold change [3, 10]	fold change [3, 11]	cell count [3, 12]	cell count [3, 13]	outcome [4]	z-score [5]	period change [6]	z-score [7, 14]	z-score [7, 15]	survival [8]	parasite load remaining [9]	viability [9]
N#C/C(=C\c1ccc(-c2cc(Cl)ccc2Cl)o1)C(=O)Nc1cccc2ncccc12	-12% (inactive)	0.8 (active)	1.06 (inactive) and 0.955 (inactive)	0.614 and 1.48	1870 and 5590	1750 and 5850	inactive	0.46 (inactive)	–	–	–	–	–	–
NC1CONC1=O (centres undefined)	-2% (inactive)	1 (inactive)	1.01 (inactive) and 0.986 (inactive)	2.01 and 1.56	10700 and 9620	10600 and 9760	inactive	0.065 (inactive) and 0.91 (inactive)	-0.095 h (inactive)	–	–	–	–	–
CC(N)C1CCC(C(=O)Nc2ccncc2)CC1 (centres undefined)	-1% (inactive)	1 (inactive)	0.953 (inactive) and 0.841 (inactive)	1.2 and 0.911	10100 and 7170	10600 and 8530	inactive	-0.475 (inactive)	0 h (inactive)	-0.271 (inactive)	0.184	–	–	–
O=c1onc2n1-c1cc(Br)ccc1OC2	-4% (inactive)	1 (inactive)	1.09 (inactive) and 0.947 (inactive)	1.04 and 0.916	11200 and 5950	10300 and 6280	inactive	0.095 (inactive)	0.015 h (inactive)	–	–	–	–	–
CCCCCCCCCCCCCCCCCCOC[C@H](COP(=O)([O-])OCC[N+](C)(C)C)OC	0% (inactive)	1 (inactive)	0.77 (inactive) and 1.03 (inactive) and 1.02 (inactive)	1.7 and 0.981 and 0.958	1920 and 5950 and 5710	2500 and 5760 and 5620	inactive	-0.975 (inactive)	-0.025 h (inactive)	–	–	97.7 (inactive)	–	–
O=C(c1ccc(OCCCc2cnc[nH]2)cc1)C1CC1	-3% (inactive)	1 (inactive)	0.955 (inactive) and 1.01 (inactive)	1.12 and 0.82	9150 and 7760	9580 and 7660	inactive	-1.01 (inactive)	–	-0.324 (inactive)	-0.0656	–	–	–
O=[N+]([O-])c1ccc2c(c1)S(=O)(=O)C=C2	-2% (inactive)	1 (inactive)	0.698 (active) and 1.19 (inactive)	0.963 and 0.522	598 and 1740	856 and 1460	inactive	-1.38 (inactive)	–	3.07 (active)	-0.336	–	–	–
CN(C)S(=O)(=O)c1ccc2c(c1)/C(=C/c1cc3c([nH]1)CCCC3)C(=O)N2	-2% (inactive)	1 (inactive)	0.998 (inactive) and 0.964 (inactive)	1 and 1.24	3800 and 4420	3810 and 4590	active	1 (inactive)	-0.01 h (inactive)	–	–	–	43.1% (inactive)	152%
CCCC1CC(C(=O)NC(C(C)Cl)C2OC(SC)C(O)C(O)C2O)N(C)C1 (centres undefined)	–	–	0.887 (inactive) and 0.926 (inactive) and 0.928 (inactive)	0.463 and 0.824 and 1.2	8440 and 7670 and 9370	9520 and 8280 and 10100	–	-0.495 (inactive)	–	0.443 (inactive) and -0.35 (inactive) and -0.364 (inactive)	-0.229 and -0.0713 and 0.118	–	–	–
CNCCC(Oc1ccccc1C)c1ccccc1 (centres undefined)	-5% (inactive)	0.9 (inactive)	1.03 (inactive) and 0.898 (inactive) and 0.925 (inactive)	1.24 and 2 and 2.24	9740 and 9090 and 9100	9500 and 10100 and 9850	inactive	-0.235 (inactive) and -0.28 (inactive)	0.255 h (inactive)	-0.0629 (inactive)	-0.0775	–	–	–
C[C@]12C=CC(=O)C=C1CC[C@@H]1C2=CC[C@]2(C)[C@@H](C(=O)CN3CCN(c4cc(N5CCCC5)nc(N5CCCC5)n4)CC3)CC[C@@H]12	-5% (inactive)	0.9 (inactive)	0.983 (inactive) and 1.04 (inactive)	0.64 and 0.868	8450 and 5900	8600 and 5690	inactive	1.27 (inactive)	0.075 h (inactive)	–	–	–	–	–
CSC(=N)N	-4% (inactive)	1 (inactive)	1 (inactive) and 0.925 (inactive)	1.64 and 1.46	10600 and 5770	10500 and 6230	inactive	0.095 (inactive)	-0.11 h (inactive)	–	–	–	–	–
CCCCC[C@H](O)/C=C/[C@@H]1[C@@H](C/C=C\CCCC(=O)O)[C@H](O)C[C@H]1O	–	–	0.925 (inactive) and 0.811 (inactive) and 0.869 (inactive)	1.48 and 1.52 and 1.28	5990 and 4790 and 5310	6480 and 5900 and 6110	–	–	–	–	–	98.1 (inactive)	–	–
